Here are results for 89 molecules from ChEMBL document CHEMBL1157539, “Thousands of chemical starting points for antimalarial lead identification” (Nature, 2010).

Where “and” joins values, the source holds several entries; their conditions need not be identical. Equal entries are not always repeated. Among all 13,000 compounds or so, fewer than 10 showed an effect of 50% or more. Only a sample is shown.

This assay relates to Plasmodium falciparum. Kind of assay: GSK_TCMDC: Inhibition of Plasmodium falciparum 3D7 LDH activity, using an LDH reporter assay. Test compounds present at 2uM. It counts as functional, organism-based.
For `c1ccc(-c2ccc(-c3csc(Nc4ccncc4)n3)cc2)cc1`, the inhibition (as a rule, the relative decrease from the control value, in per cent) came to 3%.

`Cc1ccc2nc(C)cc(N/N=C/c3ccc([N+](=O)[O-])o3)c2c1` registered an inhibition of 0%.

As for `O=C(Nc1ccsc1)Nc1cccc(-c2cccc(-c3nc4cc(F)ccc4[nH]3)c2)c1`, the inhibition turned out to be 2%.

For the molecule `OCC(c1ccccc1)n1c(COc2ccc(Cl)cc2)nc2c(OCCCN3CCCCC3)cccc21` (centres undefined), the inhibition is 0%.

Molecule `CCN1CCC(N(Cc2ccc(-c3ccc(C(F)(F)F)cc3)cc2)C(=O)Cn2c(CCc3cccc(F)c3F)cc(=O)c3c2CCCC3)CC1` displayed an inhibition of 0%.

Molecule `COc1ccc2c(NN=Cc3cccc(F)c3)ccnc2c1` displayed an inhibition of 0%.

For the molecule `N#Cc1ccc(N2CCN(Cc3cccc(-c4ccc(-c5nc6cc(C(F)(F)F)ccc6[nH]5)cc4)c3)CC2)nc1`, the inhibition turned out to be 0%.

For the molecule `Nc1nc(N)c2c(ccc3[nH]c(-c4ccccc4Cl)nc32)n1`, the inhibition came to 0%.

Take `C=CCc1cccc(OC)c1OCCCON1C(=N)N=C(N)NC1(C)C`: the inhibition worked out at 0%.

Molecule `CC(C)CCn1c(Sc2ccc(C#N)c([N+](=O)[O-])c2)nnc1-c1ccc(Cl)cc1` returned an inhibition of 0%.

For the molecule `Cc1n[nH]c2ccc(-c3ccc4nccc(N5CCC(N)CC5)c4c3)cc12`, the inhibition worked out at 0%.

`CCOc1ccc2c(=NN=Cc3ccccc3F)cc(C)[nH]c2c1` displayed an inhibition of 0%.

Molecule `COc1cc(CN=C(S)NN=C(C)c2ccccn2)cc(OC)c1OC` yielded an inhibition of 0%.

`COc1ccc2c(c1)CC(C)(C)NC2CCCCCCCCC1NC(C)(C)Cc2cc(OC)ccc21` (centres undefined): the inhibition is 0%.

Molecule `CCCC(=O)c1cnc2c(OCCCc3c[nH]cn3)cccc2c1Nc1c(C)cccc1C` had an inhibition of 3%.

`CC[C@H](N/C(=N\c1ccc(-c2ccccc2)cc1)Nc1ccc(C#N)cc1O)c1ccccc1`: the inhibition was 4%.

On to `COc1c(Br)cc(Br)cc1-c1ccc(CN2CC3CCC2CC3)[nH]1`, for which the inhibition is 0%.

`CCCCCCN1CCC(NCc2ccc(Cl)cc2)CC1` showed an inhibition of 0%.

`COc1cc(NC(=O)c2sc(-c3ccc(Cl)cc3)cc2NC(=O)c2cccc(N(C)C)c2)ccc1OCCN1CCCC1` returned an inhibition of 0%.

Molecule `CCN(C1CCCCC1)S(=O)(=O)c1ccc(OC)c(N2CCN(C(=O)C(Cl)(Cl)Cl)CC2)c1` came in with an inhibition of 3%.

`O=C(NCCCN1CCOCC1)c1cccc(Nc2nccc(Nc3ccc(Oc4ccccc4)cc3)n2)c1` came in with an inhibition of 0%.

Molecule `CCC(=O)N(c1ccccc1)C1CCN(CCCC(NC(=O)c2cc(C(F)(F)F)cc(C(F)(F)F)c2)c2ccc(Cl)c(Cl)c2)CC1` (centres undefined) gave an inhibition of 0%.

The molecule `O=C(/C=C/c1ccc(-c2nc3ccc(Cl)cc3[nH]2)cc1)NC1CCN(Cc2ccccc2)CC1` returned an inhibition of 0%.

In turn, `CN(C)c1ccc(-c2csc(C(=O)NC3CCN(CCC(C)(C)C)C3)c2)cc1` (centres undefined) returned an inhibition of 2%.

For `NC(=O)c1cccc(C(=O)Nc2cccc(-c3cccc(-c4nc5cc(F)ccc5[nH]4)c3)c2)c1`, the inhibition is 1%.

The molecule `Cc1ccc(Cl)c2sc(N3CCN(C(=O)c4ccc([N+](=O)[O-])o4)CC3)nc12` registered an inhibition of 0%.

For `O=C(c1ccc([N+](=O)[O-])o1)N1CCN(c2nc3c(F)cc(F)cc3s2)CC1`, the inhibition is 0%.

The molecule `O=C(/C=C/c1ccc(I)cc1)NCCCCCN1CCC(c2c[nH]c3ccc(O)cc23)CC1` showed an inhibition of 2%.

In turn, `CN1CCN(CC(=O)Nc2cccc(-c3ccc(-c4nc5cc(F)ccc5[nH]4)cc3)c2)CC1` showed an inhibition of 6%.

Take `CCN(CC)CCN(CCN(CC)CC)c1ccc(-c2nc3cc(Cl)c(Cl)cc3[nH]2)cc1`: the inhibition turned out to be 2%.

For the molecule `Cc1ccc(-c2nc3cc(C(=O)NC4CCC(N5CCCc6ccc(C#N)cc6C5)CC4)ccc3[nH]2)cc1` (centres undefined), the inhibition came to 0%.

The molecule `CN(CCc1ccccn1)Cc1ccc(-c2ccc(-c3nc4ccccc4[nH]3)s2)cc1` registered an inhibition of 6%.

`CC(C)(C)OC(=O)NCc1ccc(Nc2nnc(-c3cccc(C(=O)NCCC(c4ccccc4)c4ccccc4)c3)o2)cc1` came in with an inhibition of 0%.

`FC(F)(F)c1ccc2[nH]c(-c3cccc(-c4ccc(CNCC5CCCO5)cc4)c3)nc2c1` (centres undefined) registered an inhibition of 0%.

The molecule `NCC1CCCN1Cc1cccc(-c2ccc(-c3nc4cc(C(F)(F)F)ccc4[nH]3)s2)c1` (centres undefined) displayed an inhibition of 0%.

For the molecule `O=c1sn(-c2csc3ccccc23)c2ccccc12`, the inhibition came to 0%.

Consider `COc1cc(NC(=O)C(c2ccc(Cl)cc2)C(C)C)cc(OC)c1` (centres undefined), for which the inhibition came to 0%.

In turn, `CC1(C)NC(N)=NC(=N)N1OCCCc1c(Cl)cccc1Cl` yielded an inhibition of 3%.

`Cn1cc(Br)c(-c2cccc(Nc3ccnc4cc(-c5nccs5)ccc34)c2)n1` had an inhibition of 0%.

As to `CC1(C)[C@H]2CC[C@@H](CNc3nc(NCCc4c[nH]cn4)nc(Nc4ccc(Oc5ccccc5)cc4)n3)[C@@H]1C2`, the inhibition came to 3%.

Turning to `O=C(CC1NC(=O)c2ccccc21)Nc1ccc(-c2ccc(-c3nc4cc(C(F)(F)F)ccc4[nH]3)cc2)cc1` (centres undefined), the inhibition was 0%.

For `CC(C)CNCc1ccc(-c2cccc(-c3nc4ccccc4[nH]3)c2)cc1`, the inhibition turned out to be 0%.

In turn, `Cc1cc2ccccc2n1CC(=O)N1CC(C(=O)N2CCCCC2)Oc2ccccc21` (centres undefined) returned an inhibition of 2%.

In turn, `CC1(C)CCC(C)(C)c2c1ccc(C1CCN(CCCCNC(=O)c3ccc(-c4ccc(C#N)cc4)cc3)CC1)c2O` returned an inhibition of 7%.

Turning to `c1cc(-c2ccc(CN3CCN(c4ccncc4)CC3)cc2)cc(-c2nc3ccccc3[nH]2)c1`, the inhibition is 0%.

Molecule `FC(F)(F)c1ccc2[nH]c(-c3ccc(-c4ccc(CNCc5cnn(-c6ccccc6)n5)cc4)cc3)nc2c1` registered an inhibition of 0%.

`OCc1ccc(-c2cncc(Nc3cccc(Cl)c3)c2)cc1` gave an inhibition of 0%.

As for `CNCCNCc1ccc(-c2ccc(-c3nc4cc(F)ccc4[nH]3)s2)cc1`, the inhibition came out at 2%.

Take `CC(C)CCNC(=N)Nc1ccc(OCCCCCOc2ccc(NC(=N)NCCC(C)C)cc2)cc1`: the inhibition was determined as 6%.

In turn, `CCOC(=O)c1ccc(NC(=O)Nc2cccc(-c3cccc(-c4nc5cccc(C)c5[nH]4)c3)c2)cc1` had an inhibition of 0%.

Regarding `CC(=NNc1nc2ccccc2s1)c1ccccn1`, the inhibition turned out to be 0%.

On to `Cn1cccc1C(=O)C(=O)Nc1ccc(-c2ccc(-c3nc4cc(F)ccc4[nH]3)cc2)cc1`, for which the inhibition came to 0%.

Consider `COC(=O)c1cccc(CNCc2cccc(-c3cccc(-c4nc5cc(C(F)(F)F)ccc5[nH]4)c3)c2)c1`, for which the inhibition was 6%.

`COc1ccc2nccc(N/N=C/c3cccc([N+](=O)[O-])c3)c2c1`: the inhibition was found to be 0%.

On to `CC(Cl)=CCc1c(C)nc2c(ccc3ccccc32)c1O`, for which the inhibition turned out to be 8%.

The molecule `Cc1cccc2nc(-c3ccc(-c4cccc(NC(=O)Nc5ccccc5)c4)cc3)[nH]c12` gave an inhibition of 9%.

Consider `CCOc1ccc2[nH]c(C)cc(=NN=Cc3cccc(F)c3)c2c1`, for which the inhibition is 0%.

Molecule `COc1ccc2nc3cc(Cl)ccc3c(NCCCCCCNc3c4ccc(Cl)cc4nc4ccc(OC)cc34)c2c1` came in with an inhibition of 0%.

Molecule `c1ccc(-c2ccc(CNCc3ccc(-c4cccc(-c5nc6ccccc6[nH]5)c4)cc3)s2)nc1` gave an inhibition of 0%.

Regarding `CN(C)c1ccc(CN2CCCCC(NC(=O)c3cc(-c4ccccc4Cl)cs3)C2)cc1` (centres undefined), the inhibition was 0%.

Consider `N=C(N)Nc1ccc(CCc2ccc(NC(=N)N)cc2)cc1`, for which the inhibition was 0%.

In turn, `COc1ccc2nccc([C@@H](O)CN3CCC(NC(=O)/C=C/c4ccc5ccccc5n4)CC3)c2c1` came in with an inhibition of 1%.

On to `N#Cc1ccc(N/C(=N\c2ccc(-c3ccccc3)cc2)NCCc2c[nH]c3ccccc23)c(O)c1`, for which the inhibition came to 6%.

Consider `Cc1cccc2nc(-c3cccc(-c4ccc(CNCCNC(=O)c5ccnn5C)cc4)c3)[nH]c12`, for which the inhibition was determined as 0%.

Molecule `NC1CCCN(Cc2ccc(-c3ccc(-c4nc5cc(F)ccc5[nH]4)s3)cc2)C1` (centres undefined) showed an inhibition of 1%.

As for `COc1ccccc1CCNc1nc(C)cc(N[C@@H](Cc2ccccc2)C(=O)NCCOc2ccccc2)n1`, the inhibition turned out to be 4%.

As to `O=C(Cn1c(SCc2cccc(F)c2F)cc(=O)c2ccccc21)N(CCn1ccnc1)Cc1ccc(-c2ccc(C(F)(F)F)cc2)cc1`, the inhibition was 0%.

As for `O=C(Nc1ccc(Cn2ncc(N3CCCNCC3)c(Cl)c2=O)cc1)Nc1ccc(-c2ccccc2)cc1`, the inhibition is 0% and 8%.

In turn, `O=C(OCc1ccccn1)c1nc2ccccc2[nH]1` came in with an inhibition of 0%.

With `O=C(NCc1cccs1)[C@H](Cc1ccccc1)Nc1ccnc(NCCc2ccccc2)n1`, the inhibition turned out to be 0%.

Take `Cc1cc(N2CCCC2)nc(NC(=N)Nc2cccc(C(F)(F)F)c2)n1`: the inhibition was found to be 1%.

As to `Cn1ncc2ccc(Nc3nccc(-c4ccc5c(c4)c(N)nn5C)n3)cc21`, the inhibition is 0%.

Regarding `Cn1c(Cc2ccccc2)nnc1Sc1ccc(C#N)c([N+](=O)[O-])c1`, the inhibition worked out at 0%.

Molecule `O=C(NCCN1CCCC1)c1cccc(-c2ccc(-c3nc4cc(F)ccc4[nH]3)cc2)c1` had an inhibition of 0%.

The molecule `CCOc1ccc2nc3cc(NC(=O)c4ccco4)ccc3c(N)c2c1` gave an inhibition of 0%.

For the molecule `Cc1cccc2nc(-c3ccc(-c4cccc(CN5CCN(c6ccncc6)CC5)c4)s3)[nH]c12`, the inhibition worked out at 6%.

In turn, `Cc1ccc(CN2CCN(Cc3cccc(NC(=O)c4cccs4)c3)CC2)cc1C` had an inhibition of 2%.

In turn, `CCN(CC)CCCC(C)Nc1c2ccccc2nc2c1ccc1ccccc12` (centres undefined) displayed an inhibition of 3%.

Turning to `CCOc1ccccc1NC(=O)C(Sc1nc(C)cc(C)c1C#N)c1ccccc1` (centres undefined), the inhibition was determined as 0%.

Molecule `O=C(/C=C/c1ccc(Cl)c(Cl)c1)NCCCCCN1CCC(CCNC(=O)Cc2ccc(Cl)cc2)CC1` showed an inhibition of 0%.

For `COc1ccc(CN2CCCN(Cc3cccc(NC(=O)c4ccc(Cl)c(Cl)c4)c3)CC2)cc1`, the inhibition is 5%.

Molecule `CCN(CCCN1CCCCC1)c1cc(C)nc(Nc2cccc(C(F)(F)F)c2C)n1` came in with an inhibition of 0%.

For the molecule `COc1ccc2nc3cc(Cl)ccc3c(NCCCCNc3c4ccc(Cl)cc4nc4ccc(OC)cc34)c2c1`, the inhibition turned out to be 6%.

In turn, `CS(=O)(=O)NCCCNCc1cccc(-c2ccc(-c3nc4ccccc4[nH]3)s2)c1` displayed an inhibition of 6%.

For the molecule `O=C(NCc1ccc(F)cc1)Nc1ccc(-c2cccc(-c3nc4cc(C(F)(F)F)ccc4[nH]3)c2)cc1`, the inhibition came out at 3%.

For `O=C(Nc1cccc(C(F)(F)F)c1)c1ccc(S(=O)(=O)NCC2CCN(CC3CCCCC3)CC2)cc1`, the inhibition turned out to be 0%.

Regarding `N[C@@H](Cc1cc(I)c(Oc2ccc(O)c(C(=O)O)c2)c(I)c1)C(=O)O`, the inhibition turned out to be 0%.

`CC(C)CNCc1ccc(-c2ccc(CNC3CCN(Cc4ccccc4)CC3)cc2)cc1` came in with an inhibition of 4%.

In turn, `CC1(C)N=C(N)N=C(N)N1c1ccc(Cl)cc1` returned an inhibition of 0%.
